ATXN2 expr inh: inhibitors of ATXN2 expression; Potency, µM (titrated, usually from 57 µM), for inactives: at the highest dose activity change, negative = inhibition, actives largely listed as inhibitors; 360,000 tested, 0.72% active; HEK-293 ATXN2-luciferase reporter, luminescence, 24 h; further: potency means the concentration at half of the fitted maximal effect; on the % scale 0 is the no-effect control and ±100 the full control effect; nearly all actives have a fitted effect of over 55% in size
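qHTS (up to 57 uM final) was run with 24 h compound exposure of reporter cells at 37 °C. Each well was multiplexed: SteadyGlo luminescence measured ATXN2-luciferase expression after a fluorogenic Gly-Phe-AFC viability readout (25 uM final).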
HepG2 tox: counter-screen for TGF-b inhibitors: cytotoxicity in HepG2 cells; HepG2 CAGA-GFP viability, ATP luminescence, 18 h; AID 588856; Potency, µM (titrated, usually from 46.1 µM), without a hit: at the top dose activity change, negative = cytotoxicity, actives largely listed as cytotoxic; 410,000 tested, 0.76% active; further: potency means the concentration at half of the fitted maximal effect
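HepG2 CAGA-GFP cells (1000/well, DMEM with 1% FBS) received compound, then TGF-beta at 500 pg/mL final, and were incubated 18 hours at 37 degrees C. Viability was read by CellTiter-Glo luminescence. Media-only wells were set as complete cell-killing and DMSO as no toxicity.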
mIDH1 inhibitor: human IDH1 R132H inhibition; Potency, µM (top dose mostly 76.6 µM), without a hit: at the highest dose activity change, negative = inhibition, usual class: inhibitors; 390,000 tested, 0.093% active; AID 602179; O75874; IDH1-R132H enzyme, NADPH consumption, diaphorase/resazurin fluorescence; further: potency means the concentration at half of the fitted maximal effect; on the % scale 0 is the no-effect control and ±100 the full control effect; nearly all actives have a fitted effect of over 65% in size
Target sequence (O75874 whole entry R132H, stated change not applied): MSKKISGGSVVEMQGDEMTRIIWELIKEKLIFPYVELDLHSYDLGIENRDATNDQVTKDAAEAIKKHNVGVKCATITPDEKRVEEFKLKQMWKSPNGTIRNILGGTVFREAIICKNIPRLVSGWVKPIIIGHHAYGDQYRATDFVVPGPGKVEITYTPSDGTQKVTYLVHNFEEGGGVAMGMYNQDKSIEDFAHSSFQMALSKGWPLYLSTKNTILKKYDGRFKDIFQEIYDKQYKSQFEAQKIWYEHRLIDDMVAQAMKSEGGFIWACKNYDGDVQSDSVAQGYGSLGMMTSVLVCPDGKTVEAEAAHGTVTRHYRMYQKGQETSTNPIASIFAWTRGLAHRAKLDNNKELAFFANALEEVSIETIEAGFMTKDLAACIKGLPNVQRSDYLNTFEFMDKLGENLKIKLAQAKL
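IDH1-R132H (0.5 ug/mL) preincubated 30 min with compound, then NADPH (0.016 mM) and alpha-KG (2 mM) added; 80 min at RT, pH 7.5. Remaining NADPH coupled via diaphorase/resazurin to fluorescence (540/590 nm); concentration-response curves normalized to no-enzyme control.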
S2 tox: reduces viability in counter-screen for ATXN expression inhibitors. S2 cells (HEK-293 line with an ATXN2-luciferase reporter) viability, CellTiter-Fluor protease fluorescence, 24 h. Potency, µM (top dose mostly 56.7 µM), hits mostly cytotoxic. 400,000 tested, 0.49% active. AID 651635; further: potency means the concentration at half of the fitted maximal effect; nearly all actives have a fitted effect of over 40% in size
TGFb inhibitor: TGF-b pathway inhibition; Potency, µM (doses to about 46.1 µM), for inactives: at the highest dose activity, negative = inhibition, most hits filed as inhibitors; HepG2 CAGA-GFP TGF-b/SMAD3 reporter, GFP fluorescence, 18 h; TGF-beta stimulated, 500 pg/mL final; 410,000 tested, 1.2% active; further: potency means the concentration at half of the fitted maximal effect; on the % scale 0 is the no-effect control and ±100 the full control effect; nearly all actives have a fitted effect of over 65% in size
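Inhibition was scored as loss of TGF-beta-induced (500 pg/mL final, 18 hours, 37 degrees C) GFP in HEPG2 cells carrying a CAGA-GFP reporter, in DMEM with 1% FBS. Well GFP was summed per cell; Activity was normalised to unstimulated and stimulated DMSO wells, then concentration-response fitting.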
LDHA block: blocks human lactate dehydrogenase A | P00338 | purified LDHA, NADH/diaphorase-resazurin fluorescence; active compounds read low | activity change, % (values are at about 110 or 230 µM) | 480,000 tested, 0.15% active | AID 1347041; in the data active means activity change below about -30%; inconclusive means mostly about -25% to -30%;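 further: plate controls were DMSO wells for no effect and wells without enzyme for full effect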
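LDH5 2 nM; NADH 0.06 mM, pyruvate 0.2 mM; 200 mM Tris pH 7.4, EDTA, Tween-20; 5 min RT. Detection: diaphorase 0.133 mg/mL + resazurin 37 µM, fluorescence ex540/em590 at 0 and 20 min; normalized to enzyme-free and DMSO wells.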
Starred values were filed as active, the others as inactive; i = inactive; ? = inconclusive; · = not tested or not shown; ! = repeats disagree; [ ] = dose if it differs, or a comment. This is a sample that favours compounds with a hit; in the whole collection about 2.2% have one here. Unless noted, the call rests on the fitted dose curve; in most records, active means well fitted curve in the direction sought with a large enough effect; inconclusive means small, poorly fitted or top-dose-only effect, or another doubt; inactive means no such curve, though single readings can be large; an effect the other way counts as inactive or inconclusive.

SMILES	ATXN2 expr inh	HepG2 tox	mIDH1 inhibitor	S2 tox	TGFb inhibitor	LDHA block
O=C(Nc1ccccc1)c1cccc(S(=O)(=O)NC2CCCC2)c1	-31%	-45%	-7%	i	-13%	-7
CCC(CC)C(=O)Nc1ccc(C(=O)c2ccccc2)cc1	-1%	1%	-2%	i	16%	-4
Cc1cc(C)c(NC(=O)Cn2cc(S(=O)(=O)Cc3ccccc3F)c3ccccc32)c(C)c1	·	-22%	0%	·	0%	-31*
Cc1ccccc1C(=O)Nc1ccc2nc(Nc3cccc(C(F)(F)F)c3)cc(C)c2c1	?	-20%	-3%	i	14µM*	-2
C=CCn1c(C)cc(C(=O)Cn2ncc(Cl)c(Cl)c2=O)c1C	?	-35%	5%	35µM*	-1%	-4
Cn1nc(C(=O)OCC(=O)N2CCc3ccccc32)c2ccccc2c1=O	-2%	-8%	8%	i	-1%	4
COc1ccc(C(=O)/C=C/c2cn(CC(O)CN3CCc4ccccc43)c3ccccc23)cc1 (centres undefined)	0%	-22%	-7%	·	-19%	4
COc1cccc(-n2c(=O)c3sc4ccccc4c3n(CC(=O)Nc3cccc(Cl)c3)c2=O)c1	3%	-5%	-10%	?	7.9µM*	-3
Cc1cccc(N2CCN(C(=O)C3CCN(S(=O)(=O)Cc4cccc(Cl)c4)CC3)CC2)c1C	·	·	·	·	·	9
S=c1[nH]nc(-c2ccc(Cl)cc2Cl)n1-c1ccc2c(c1)OCCO2	9%	11%	1%	?	1%	-4
O=C1/C(=C/c2ccncc2)CCC/C1=C\c1ccncc1	14µM*	13µM*	?	?	3.2µM*	-4
CCNc1ccc(Br)cc(C(=O)/C=C/c2ccc(Cl)cc2)c1=O	22µM*	-43%	7%	·	0%	11
CCN1CCC(N(Cc2cccc(OC)c2)C(=O)Nc2cccc(C(F)(F)F)c2)CC1	-39%	7.1µM*	-13%	?	?	-1
Cc1ccc(SC(=O)c2c(C)noc2-c2cc(C)on2)cc1	3%	-61%	5%	i	18µM*	0
Nc1ncnc2c1c(-c1cnc3[nH]ccc3c1)nn2C1CCCC1	19µM*	·	·	·	·	·
CCNC(=O)N(CC)C[C@H]1N[C@@](Cc2ccccc2)(C(=O)OC)[C@H]2C(=O)N(Cc3ccccc3)C(=O)[C@@H]12	1%	1%	-5%	i	33%	-4
C=C1CCC[C@]2(C)C[C@H]3OC(=O)C(CNC(C)CCCC(C)C)[C@H]3CC12 (some centres undefined)	?	-46%	-5%	?	11µM*	-4
COC(=O)c1cc(-c2ccc(Cl)cc2Cl)n[nH]1	·	4%	3%	i	1%	0
CCOc1ccc(Nc2nc(NCC3CCCO3)c3ccccc3n2)cc1 (centres undefined)	?	-51%	-3%	?	11µM*	-3
Cc1cc(C)c2oc(C(=O)N(Cc3ccc(C)o3)c3ccccn3)cc(=O)c2c1	·	·	·	·	·	10
Cc1ccc(-c2csc3nc4c5ccccc5c(NCCCN(C)C)nn4c(=O)c23)cc1	-30%	14µM*	12%	i	?	-2
O=C(c1cccc(Cl)c1)N1CCN(Cc2ccncc2)CC1	3%	-12%	1%	i	10%	-31*
Cc1ccc(S(=O)(=O)N2C[C@H]3N(C(=O)OC(C)C)N(C(=O)OC(C)C)C[C@H](OC(=O)NCc4ccccc4)[C@@]3(O)C2)cc1	-22%	-7%	16%	?	?	0
O=C(NNC1=C(C(=O)C(F)(F)F)CCC1)c1ccc(Cl)cc1	?	10µM*	10%	?	11µM*	1
CC(C)C[C@H](NC(=O)c1nc[nH]c1C(=O)NC1CCN(C(=O)OC(C)(C)C)CC1)C(=O)OCc1ccccc1	?	13µM*	-3%	?	?	0
SMILES	ATXN2 expr inh	HepG2 tox	mIDH1 inhibitor	S2 tox	TGFb inhibitor	LDHA block
Cc1cccc(N(C)S(=O)(=O)c2ccc(-c3cc(C)no3)s2)c1	12%	-27%	8%	i	11µM*	3
Nc1ccc(-c2nc3ccc(N)cc3s2)cc1	20µM*	-26%	10%	i	-14%	10
CCOC(=O)C1CCN(C(=O)c2ccc3c(c2)N=C(CC)c2cc(C)ccc2S3)CC1	-28%	-21%	10%	i	10µM*	2
CC1CC(C)CN(CCCNC(=O)CN2C(=O)CSc3ccc(S(=O)(=O)N4CCOCC4)cc32)C1 (centres undefined)	6%	-1%	-5%	i	12%	-2
O=C1CCSC2(C(=O)N(Cc3ccccc3)c3ccccc32)N1c1ccccc1 (centres undefined)	·	-51%	?	·	?	-1
CCc1ccc(CNC(=O)CCCn2ccc3cc(S(=O)(=O)N4CCCC4)ccc32)cc1	?	-30%	-8%	13µM*	?	-3

Screening data from PubChem.
